# According to the supplement of paper PMC10681739:
# Assays:
# ETS1 [1] = target: T1, ETS1 (UniProt P14921); assay: ETS1 binding intensity (PBM fluorescence), ETS1 alone (arbitrary fluorescence units); higher = stronger binding; details: ETS1 concentration 1 nM; RUNX1 concentration 0 nM
# T1 sequence: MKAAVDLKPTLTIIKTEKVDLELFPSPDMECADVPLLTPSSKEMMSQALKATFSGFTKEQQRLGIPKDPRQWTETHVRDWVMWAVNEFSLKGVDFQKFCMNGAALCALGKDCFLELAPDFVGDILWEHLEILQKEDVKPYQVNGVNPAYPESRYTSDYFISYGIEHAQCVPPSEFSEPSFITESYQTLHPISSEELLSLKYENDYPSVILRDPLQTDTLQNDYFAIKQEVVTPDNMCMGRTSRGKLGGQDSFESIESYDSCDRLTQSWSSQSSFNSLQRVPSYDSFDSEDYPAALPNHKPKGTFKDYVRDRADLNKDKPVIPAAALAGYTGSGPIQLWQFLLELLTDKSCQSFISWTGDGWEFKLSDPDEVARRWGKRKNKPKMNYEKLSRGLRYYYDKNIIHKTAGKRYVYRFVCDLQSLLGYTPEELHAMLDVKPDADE
# RUNX1 [2] = target: RUNX1 (UniProt Q01196); assay: RUNX1 binding intensity (PBM fluorescence), RUNX1 alone (arbitrary fluorescence units); higher = stronger binding; details: RUNX1 concentration 2 nM; ETS1 concentration 0 nM
# Method: (§1)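 Cooperative gcPBM on 36-bp genomic probes with neighbouring ETS1 and RUNX1 sites. Recombinant human RUNX1 (2 nM) was incubated alone or with ETS1 (25 nM) and detected with anti-RUNX1 antibody plus Alexa488 secondary. Values are medians over 4 replicate spots; the RUNX1+ETS1 data were normalised to the RUNX1-only data. The probes sit in constant array flanks that are not printed.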
# ETS1 [3] = target: T1, ETS1; assay: ETS1 binding intensity (PBM fluorescence) in presence of RUNX1, normalised to ETS1-only experiment (arbitrary fluorescence units); higher = stronger binding; details: ETS1 concentration 1 nM; RUNX1 concentration 25 nM
# RUNX1 [4] = target: RUNX1 (UniProt Q01196); assay: RUNX1 binding intensity (PBM fluorescence) in presence of ETS1, normalised to RUNX1-only experiment (arbitrary fluorescence units); higher = stronger binding; details: RUNX1 concentration 2 nM; ETS1 concentration 25 nM
# Method: as §1
# 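Wherever RUNX1 binding intensity (PBM fluorescence) in presence of ETS1, normalised to RUNX1-only experiment is given: Full-length recombinant human ETS1 or RUNX1 bound to double-stranded 36-bp genomic probes on microarrays, detected by protein-specific primary antibody and Alexa488 secondary, spot fluorescence as median of four replicate spots.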
# 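Wherever RUNX1 binding intensity (PBM fluorescence), RUNX1 alone is given: Full-length recombinant human RUNX1 bound to double-stranded 36-bp genomic probes on a high-density microarray, scored as Alexa488 fluorescence per spot via anti-RUNX1 antibody, median of four replicate spots.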
# Chain of RUNX1 (Q01196 whole entry): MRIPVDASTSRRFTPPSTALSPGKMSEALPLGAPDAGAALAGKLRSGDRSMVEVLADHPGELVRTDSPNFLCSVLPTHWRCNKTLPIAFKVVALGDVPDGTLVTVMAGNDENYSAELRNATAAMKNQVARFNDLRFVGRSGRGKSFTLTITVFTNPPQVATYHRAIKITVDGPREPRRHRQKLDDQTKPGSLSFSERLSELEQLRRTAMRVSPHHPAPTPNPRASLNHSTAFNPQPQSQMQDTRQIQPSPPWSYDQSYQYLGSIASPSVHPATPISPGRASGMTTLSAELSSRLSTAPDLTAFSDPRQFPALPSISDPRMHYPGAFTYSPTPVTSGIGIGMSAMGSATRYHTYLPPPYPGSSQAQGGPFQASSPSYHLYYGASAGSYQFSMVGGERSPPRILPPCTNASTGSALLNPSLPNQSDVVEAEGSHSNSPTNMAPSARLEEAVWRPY
Sequence,ETS1 binding intensity (ETS1 [1]),RUNX1 binding intensity (RUNX1 [2]),ETS1 binding intensity (ETS1 [3]),RUNX1 binding intensity (RUNX1 [4])
CCAGATTAGGAAACCCACCCGGCCCACAAAAAGCGG,445,,,
GCTATCGAGCTTCCTGCAGCGGTGGCCACCCGAGCA,482,,,
GCTGTCCATTTCCGAGATGTTAATGCGGGATCTTGC,408,,,
CTCTGCCCGCTTCCGCTGGCGGTACCTCAGAGCCGC,,904,920,4710
TGACATCCTCTGAGGCAGCAAGCTGCGGTGAAGTCT,,704,561,1300
GATACTCTTCCTGTCATCCCATCCCCACAGCCTTAG,503,,,
TAAACGTCAGCTTCCTTTGTGGCTTACCCTCCCGCC,495,,,
CTGTGCGAGGCAGGATGTGGTCTCCCGCCACCAGGG,,,13800,3160
CTCTTCTTCAGGGTTTCCTGTGGGTACACTGAGAAC,604,,,
AGGCTTCCTGTTTTATCTCGTGTGTGTGGTGCACCA,,970,565,2120
ATGCGAGTCTGCTTCCTGCCACAAATCACAATTTGA,665,,,
CTTGGCGGAAGTGGTGTGGGGGAGGTAGCCCGCAGT,,753,5600,3460
AGCGTTGTCTTCCGGCCTCAACCACTCAGCGACCGG,,751,10600,1760
TCTGGCTTCCTGTCTTAATAGGGCTTTGTGGTGTGC,,832,1080,2040
TTCAGGTGACTTCCGGCCGGACCGCTGAGGACGCGG,,684,9520,1630
ACGCCGCGCATCCGCGCTTTACGGCGGCCGCAAAAT,405,,,
TGATTAAAAACAGGATGTGGGTGAATAGTCATGCAT,,759,7580,2490
GCACCCGGCACTACTTCCCGACCCGCATCCCCCGCC,,1260,683,1320
AGGCGGCAGGAAATGACCCCATCCCGCAGCCTGGGC,,806,5190,2040
GTTGTGCTCTTTCCTGCTTCCCGCAGTTTTTTAGTT,,,921,1890
AAAGAGAAAGGAAACAAAGTATAGCACCACAGTGAG,475,,,
GTGTTGGGTGGCTTCCTGCGGCGTTTCCACTCTCGC,605,,,
GACGGGATGTAGGTTTTCAGCCGTGGCCACAGGAGA,496,,,
TATCACGTTTCCTGCTGCTGCACCGCGACCTCAGCT,513,,,
AGCTTTCCTTTTCCGGTTGCGGCGCCGCGCGTTGAT,,926,1820,2340

Sequence,ETS1 binding intensity (ETS1 [1]),RUNX1 binding intensity (RUNX1 [2]),ETS1 binding intensity (ETS1 [3]),RUNX1 binding intensity (RUNX1 [4])
GGCTTCCGGCGGGGTACCCTCCTCTGTGGGCGGGGC,,,572,1750
TTTAAGGGCGGAAAGGCTTTAGCCGCAAAATGGCTT,547,,,
AAGTGAAGAGCTTCCGCCGGGAGACCGCGGCTGCAG,,737,686,1250
TCCCGAGAGCCGGAAGCAGCCGCAGGCCCCGCCACA,,778,4410,1330
GGTTTTGGTAGGAAGGAAAGTGGTTTTCATAGGAAG,588,,,
GTAGCCGGGTGTTCCGGAGCGCTGCGGGCAAAGCAG,387,,,
CAGTCAGACGGAAGCCCGGCTTCTGTGGTGCCTGCC,459,,,
AGTTTCTCCAGGAAGCGCTGAGGTTTTCTCAGAAGT,763,,,
AGGGCGCCGCTTCCGGGAGCCCGCAAGCGGCCTCCG,606,,,
CACCGCCGGAGTCCCGGATGTGGTTGCTAGGGCAGC,,,14900,3280
TGCTCAAATGCAGGATGTGGTCTGAGAGTTTCTCCT,,,6550,1680
GTGCAGGCAATGAGGATGTTGTGGGGGAGACAGGGA,746,,,
ATTACATCCGGGCTCCGCGACACGCCCGAACCACAA,549,,,
TGATAAAACACAGGATGTGGTAAGGGAGCTGGCCAA,,682,14200,4550
TGCCCAGTACTTCCTCTTGTGGGGGAGCACAACTTG,569,,,
GACAATGAGCGCACAGGATGTGGTTTGGCGGCAGGG,6680,854,,
CCAGAATGCAGGAAGTGCTGTGGTTTGACTTTGTTT,3550,831,9350,
CCTCGGTTCGGAAACGGCGAAAGCAAACCGCAAGGA,478,2260,3890,
AGGACGGGCGGAAGTGGCTGCGGTGGATGGTGGGAG,4180,797,,
TGTATAACATCCTCATGTTCTGTGGGTGAGTTGAGC,481,824,356,
AACTAGAGCGTCATTTCCTGTGGGTACAAGTCCAGT,1640,842,2400,
CCACGGCTGGCTTCCTGTGTGGTTGGCACGCCTTAC,951,772,1210,
CAGAGGACAGGATGCCAACCCCAAAACCGCAGCGAC,733,4020,6200,
ACCTCATCCTGCTGTTCTTGTGTGTGGTTGAGCAGT,453,944,432,
ACACCTCAGGAAGTGGCAGAGACCACAACAAGTCAG,701,816,,

Sequence,ETS1 binding intensity (ETS1 [1]),RUNX1 binding intensity (RUNX1 [2]),ETS1 binding intensity (ETS1 [3]),RUNX1 binding intensity (RUNX1 [4])
GCAGTTTCAAGAGGATGTGGTCTCTTTCACTGCCTG,1160,724,,
AGGGCTGAAACAGGATGTGGTGAGTGAGGTAGGGTG,6020,816,16600,
CCAACACAGGAAATAATTTGAAACCACAATCAGAAA,1270,1290,4460,
GGACCCAGCAGAGGATGTGGTTACAGGGCCATGATA,720,836,5450,
TTAGGCAGAGCTCATTTCCGCCCACATCAAAAGTAA,1710,867,1990,
GGAGAGTTGACTTCCGGCGGCTTGTGGGAGTGCTGG,2740,771,2640,
ACACAAACAGGAAGTGTTTGTGGTCCCTGCCTTTAG,7210,748,14500,
AACAGCACACAGGAAGTTACCGCTGAAGCAAAGGAG,2750,813,4760,
GGCCCAGGAAAGAGGCAGGGGTGCGGTTTCCCTCCG,394,1060,761,
GCAGGGACCGGAAGTCCATGGCTCTGCCGCAACCCT,13400,738,13700,
CCCGCGACACAAGGCGGATGTGGTACCCTCACTTGT,3250,820,5070,
GGCTGCAGGAAGTGGGAAGGTGTGGCTTTGAGTCTC,1830,755,2460,
AACAGAGACCCGGAAGTTGTGGGACGAAGCCAGGAC,4960,810,6420,
CTGGTTTCATTTCCGGGTGCGGCTTCTGTCATAAAG,1900,924,2350,
GCGAGCACTTCCGGTGTGTGAGCCTGCGGTTGCTAC,7480,845,22400,
TGTTTTCGCTCTTCCTGGCCTTGCGGGCAGCCAGGA,390,1060,783,
AACGGACCCGGAAGGGGCAGGTCTTGTGGGCGGGTC,814,822,1420,
GAAGCCAGGAAATGGTGCGTGTGCGGGGCCGGGCGC,982,663,1010,
TGAAGTTGGTGTTTTCCGGGGGCGGTTTTTCCATTG,504,897,451,
GGGGCAGCTTCCGGCAGGAGAGCCCGCATTCACGGC,731,1370,751,
CGTCACTTCCCACGCGACTGCCTGCGGGAAACATGG,550,1150,704,
TGGCTGTCACTTCCTGTCCCACTGTGGTTCCTGGGA,4940,763,5740,
ATAGACTCAGGAAGTGATTGTGGTAAGATTCTATAT,1460,829,,
GGATGACATCCGGCACCAACTTAACCACTAATCTCA,615,947,1690,
TAGCCACTAACCGGAAACGTTAAACCACAGCTCCGT,10100,1180,,

Sequence,ETS1 binding intensity (ETS1 [1]),RUNX1 binding intensity (RUNX1 [2]),ETS1 binding intensity (ETS1 [3]),RUNX1 binding intensity (RUNX1 [4])
GTGGCGGGGCGGAAGTTCACATGTGTGGTATGTAGA,2720,940,,
ACACTGGCCGGAAGGGGCGGGACCGCGAGTTAAGAG,1280,791,2380,
TACCCAGAAAGGAAGTGGAACCTGCGGTGAGGCCCC,1130,875,5650,
GCAGCTCTGGCAGGATGCGGTTAAATATGTAGCCAC,2030,2690,12800,
TGCCTTCTACTCCGGAACTCAGACCGCTGCCTTCTA,759,1090,979,
TGCCCTGACTTCCTGGTCCTGTGGTCAAGGATGGGG,1340,889,2810,
TCACATCCTGTAATGGTTTGCGCATACCACAGTTCT,455,825,684,
TGGAAGCGGCTTCCGGGGTGAATGCGGTTGGATCGT,1150,1030,3990,
TAAGCAGGGAATAGAGGAAGTGGTTTTGTCTCAGGC,3270,779,7880,
AAGGGAGCCGCCCGGAAACCGCGCGGCAAAGATGCC,1560,734,2940,
AGCTGCTGTTTTCCGGCTGCGGCACTGGATGAAGGA,498,711,422,
CCGCTTCCGGCCTTCGCCCGGCTTACCCGCGTCGCA,1490,1070,1740,
CTCCGATTGAGAACAGGAAGCCACAGGCCAATACAA,2660,831,3260,
CACTTCCTGCCCTCTTCCACTTTCAAAACCACATCA,869,4540,1850,
GAAGTCACTCAGGGAGGAAACCACAGGGCCGGTCCG,466,880,1270,
TGGTTCCACCGACCGGAAGGGCCACAAGGATCCCCG,5280,659,5560,
GCCGGGCACCCCGGAAGACCGCTGGGAACCGGCTTT,1080,656,1070,
AGGAGAACTTCCGCCCTTACTATATTACCGCCGGTA,1180,737,1090,
CCCTACCTCTCCTTCCTGCCACAAGGGAAAGTCACT,508,1390,481,
GGACTTCCTGAAGCCAGATCGGTTTACCACAGTCAG,413,634,599,
GCGCGGCCAGAGAAAGGATGTGGTATAGCAGAAAGT,1260,865,4380,
TGCAATTGGCAGACAGGAAACCGCGGCGTTTTCTGG,5340,764,13500,
AAGTTCTTCCGGGTCTGCAGTCTGTGGTGTGTTTGC,478,810,422,
AGTGGAGTAGGAACCGGAAAACCACAATAAGTCCCA,2170,1470,12400,
